High-throughput results deposited in PubChem BioAssay by National Center for Advancing Translational Sciences (NCATS).
FBPA Giardia inh: inhibitors of Giardia lamblia fructose-1,6-bisphosphate aldolase. purified Giardia FBPA. 290,000 tested, 0.71% active. Potency, µM (series often up to 59.6 µM), inactives show top-dose activity, negative = inhibition, usual class: inhibitors. A8B2U2; note: potency is the fitted concentration of half-maximal effect; % is set by controls: 0 for no effect and ±100 for the full control effect; nearly all actives have a fitted effect of over 55% in size
Target sequence (A8B2U2 whole entry, looked up): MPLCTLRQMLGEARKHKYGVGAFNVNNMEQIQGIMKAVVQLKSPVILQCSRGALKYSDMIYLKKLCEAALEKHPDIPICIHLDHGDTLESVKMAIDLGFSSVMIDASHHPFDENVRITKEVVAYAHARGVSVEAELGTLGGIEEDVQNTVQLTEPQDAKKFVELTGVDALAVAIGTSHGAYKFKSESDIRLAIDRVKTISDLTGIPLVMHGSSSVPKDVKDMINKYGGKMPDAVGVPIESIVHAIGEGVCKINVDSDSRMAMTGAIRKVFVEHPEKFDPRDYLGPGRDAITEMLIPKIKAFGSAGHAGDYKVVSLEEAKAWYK
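40 nM FBPA preincubated 10 min at RT with compound (up to 57.5 uM final), then substrate plus GAPDH/TPI/NAD/arsenate coupling and diaphorase/resazurin added. Fluorescence read after 20 min at RT, 525/598 nm.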
Shiga inhibitor: inhibitors of Shiga toxin in Vero cells. Vero cells, Shiga toxin protein synthesis inhibition reporter. inhibition, % at 38.7 µM. 290,000 tested, 9.2% active; in the data active = inhibition mostly above about 28%, no sharp cut-off; inactive = mostly below about 43%; note: 0% is about no effect
Pf growth 48h: inhibits P. falciparum growth in the first generation, 48 h; Potency, µM (titrated, usually from 28.7 µM), inactives show at the highest dose activity change, negative = inhibition, usual class: inhibitors; 310,000 tested, 5.9% active; AID 504832; P. falciparum luciferase growth in erythrocytes, 48 h; note: potency is the fitted concentration of half-maximal effect; % is set by controls: 0 for no effect and ±100 for the full control effect
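Luciferase-expressing P. falciparum in infected erythrocytes (2% hematocrit, 0.1% parasitemia final) in RPMI 1640/0.5% Albumax were exposed to compound for 48 hours at 37 C, 5% CO2; growth read as luminescence.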
Pf growth 96h: P. falciparum growth inhibition at 96 hours; P. falciparum luciferase reporter growth, 96 h; 320,000 tested, 6.9% active; Potency, µM (highest dose often 28.7 µM), for inactives: at the highest dose activity change, negative = inhibition, hits mostly inhibitors; AID 504834; note: potency is the fitted concentration of half-maximal effect; % is set by controls: 0 for no effect and ±100 for the full control effect
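Plates of compound plus infected erythrocytes (2% hematocrit, 0.05% parasitemia final) incubate 96 hours, 37 C, 5% CO2. Detection reagent added; reduced luminescence from the parasites' luciferase reporter flags inhibition.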
CHX counter: affects cycloheximide protein synthesis inhibition readout, counter-screen; cell reporter, cycloheximide protein synthesis inhibition counterscreen; max response, %; 300,000 tested, 12% active; AID 2314; in the data active = max response mostly above about 13%, no sharp cut-off; inactive = mostly below about 14%; note: read at 38.3 µM for the half of the compounds with a filed dose; 0% is about no effect
NS1 inh: blocks influenza NS1 protein function; Potency, µM (series often up to 46.1 µM), for inactives: top-dose activity, positive = more growth; 270,000 tested, 0.4% active; AID 2326; calls by dose curve; note: potency is the fitted concentration of half-maximal effect; actives are rising curves; nearly all actives have a fitted effect of over 50% in size
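Recovery from NS1-induced slow growth read by OD600 in budding yeast switched to galactose assay medium (pH 6.0, -URA) at 1:100 dilution. Compound 23 nl per well; the matching strain lacking NS1 serves as control.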
Active calls of the source: *; ? = inconclusive; / = no result shown; [ ] = another dose, or the depositor's remark. A selection: hits, their analogues and other compounds. The true share with any hit is near 21%. Unless noted, calls come from the whole dose curve; as a rule, active = well fitted curve in the direction sought with a large enough effect; inconclusive = small, poorly fitted or top-dose-only effect, or another doubt; inactive = no such curve, though single readings can be large; an effect the other way counts as inactive or inconclusive.

SMILES	FBPA Giardia inh	Shiga inhibitor	Pf growth 48h	Pf growth 96h	CHX counter	NS1 inh
FC(F)(F)c1ccccc1-c1cc(NCCN2CCOCC2)ncn1	1.5%	/	/	/	/	/
Cc1nc(Nc2ccc(S(N)(=O)=O)cc2)sc1-c1ccccc1	4.9%	47.3	20.2%	31.8%	30.7*	-0.5%
CCS(=O)(=O)NCCc1csc(-c2ccc(OC)c(OC)c2)n1	-0.2%	-9.0	0.3%	11.8%	0.8	-6.0%
COc1ccc(-c2cc(-c3ccccc3)nc(SCC(=O)Nc3nccs3)c2C#N)cc1	4.6%	20.1	18.1%	?	2.1	10.0%
COc1cccc(C(=O)NCCSCc2ccccc2Cl)c1	3.1%	24.3	?	40.9%	12.7*	-44.0%
O=C(NNC(=O)[C@@H]1CCCC[C@@H]1C(=O)O)Nc1ccccc1	0.8%	65.1*	27.2%	-25.9%	15.1*	-7.9%
Clc1ccc(Cc2nc(-c3cccnc3)no2)cc1	0.9%	9.6	18.5%	50.2%	17.0*	-25.7%
O=C(N/N=C/c1cccc(O)c1)c1ccc(-n2cnnn2)cc1	/	/	-3.6%	-26.2%	/	/
CC1(C)CC(=O)C(N=Nc2cc(Cl)c(Cl)c(Cl)c2)=C(O)C1	-9.7%	-9.8	/	23.6%	-3.0	-0.5%
CCOC(=O)C1(CCOc2ccccc2)CCN(Cc2ccc3c(c2)OCCO3)CC1	-3.0%	-15.5	?	3.6%	-0.6	-8.8%
CNC(=S)Nc1ccc(Br)cc1	2.8%	-1.1	3.1%	193.7%	-2.1	-5.0%
CC(C)CN(C(=O)c1ccc(=O)n(C)n1)c1nc2ccccc2s1	-5.6%	16.8	49.0%	141.8%	15.1*	-34.4%
CC1(C)CC(=O)C([C@H]2C3=C(CC(C)(C)CC3=O)Oc3ccccc32)C(=O)C1	4.9%	/	/	/	/	/
O=[N+]([O-])c1ccc(S(=O)(=O)Nc2cccc(-c3ccc(N4CCOCC4)nn3)c2)cc1	/	/	9.8%	0.6%	/	/
O=C(NCc1ccco1)c1ccc2c(c1)CCO2	-3.4%	16.7	?	4.4%	17.9	3.6%
O=C(NC1CCCCC1)C1CN(S(=O)(=O)c2ccccc2)CCN1S(=O)(=O)c1ccccc1 (centres undefined)	2.1%	16.3	-9.4%	11.7µM*	1.0	-1.7%
COc1cccc(NC(=O)COC(=O)C2C3CC4OC(=O)C2C4C3)c1 (centres undefined)	-0.9%	28.7	6.5%	7.2%	20.9*	4.2%
Cc1ccccc1CSCCNC(=O)CCSc1ccccc1	/	17.3	25.3%	17.7%	5.6	-72.8%
NC(=O)CSc1nc2ccccc2n1Cc1ccccc1	-3.8%	-12.4	2.94µM*	-16.1%	-4.4	10.0%
C1=C(c2ccc(-c3ccccc3)cc2)Nc2ncnn2C1c1ccco1 (centres undefined)	0.8%	92.1*	6.8%	19.3%	30.8*	-78.1%
CCCCCCc1c(C[C@H](N)C(=O)O)o[nH]c1=O	-21.6%	/	/	/	/	/
COc1cccc(CN(C)C(=O)c2ccc(OCC(=O)N3CCOCC3)c(OC)c2)c1	/	/	-7.7%	-18.9%	/	/
COc1ccc(O)c(C(=O)c2cc(C#N)c(=O)n(Cc3ccccc3)c2)c1	-2.8%	27.5	-3.5%	?	13.3	/
O=C1c2ccccc2C(=O)N1CCC1=CCCCC1	0.6%	88.6*	/	41.6%	40.6*	-6.4%
CC(C)c1ccccc1NC(=O)COC(=O)c1c2c(nc3ccccc13)CCN(Cc1ccccc1)C2	-6.8%	-24.6	8.28µM*	13.1µM*	-3.7	-14.2%
SMILES	FBPA Giardia inh	Shiga inhibitor	Pf growth 48h	Pf growth 96h	CHX counter	NS1 inh
COc1cccc([C@@H]2Oc3ccc(OC)cc3/C(=N/O[C@@H](C)CN3CCCCc4nc(C)c(C)cc43)[C@@H]2O)c1	0.6%[12.9 µM]	/	/	/	/	/
O=C(Cc1ccccc1)NC(=S)Nc1ccc2oc(-c3ccccc3F)nc2c1	3.5%	50.0*	94.5%	30.0%	29.3	-7.2%
Cc1csc(=Nc2ccccc2)n1Cc1ccco1	1.2%	31.3	19.4%	-3.6%	29.3*	0.5%
COc1cccc(C(=O)NCCSCc2c(F)cccc2Cl)c1	7.6%	/	41.8%	?	22.3*	-55.1%
O=c1[nH]c(CNCc2cccnc2)nc2ccccc12	?	24.4	9.9%	-7.1%	6.0	2.5%
Cc1ccc(Nc2ncnc(N)n2)cc1	-1.5%	49.7*	110.9%	-38.2%	36.5*	3.3%
CSc1nc2nc(-c3ccccc3)cc(C(F)(F)F)n2n1	4.8%	-20.3	4.15µM*	1.2%	13.3	-1.5%
O=C(Nc1ccc(Cc2ccncc2)cc1)C1CCC(N2C(=O)C3C4C=CC(C4)C3C2=O)CC1 (centres undefined)	3.8%	16.0	/	11.7µM*	-2.1	-10.6%
Cc1ccc(NC(=O)C(OC(=O)c2ccc(C=O)cc2)c2ccccc2)cc1Cl (centres undefined)	8.9%	5.4	-9.3%	?	14.7*	?
COc1ccc(NC(=O)c2sc3nc(N4CCOCC4)c4c(c3c2N)CC(C)(C)OC4)cc1	-4.8%	-5.1	26.4%	?	-2.0	1.5%
CC1(C)OC2C(CO)OC(n3cnc4c(=O)[nH]c(N)nc43)C2O1 (centres undefined)	3.1%	/	/	/	/	/
CC(C)n1cnc2cc(NCc3ccco3)ccc21	-22.2%	72.1*	62.2%	38.2%	41.1*	-6.7%
S=C1NC[C@H](c2ccccc2)N1CCCCC1CCCCC1	-2.1%	-8.9	11.7µM*	6.57µM*	-4.6	8.6%
CC12CCC(=O)N1C(C(=O)NNC(=O)c1ccc(Br)cc1)CS2 (centres undefined)	/	/	-25.2%	-17.7%	/	/
Cc1csc(-c2cccnc2)n1	6.2%	11.8	-3.4%	11.3%	-2.4	-9.8%
COc1ccc2nc(NC(=O)CSc3nc(C)cc(C)n3)sc2c1	-2.6%	-14.0	/	-14.0%	-3.9	-49.5%
